Measurements as given in the antibiotic and cytotoxicity screens of Wong et al. (2023).
Among all 39,000 compounds or so, about 3,300 (8.5%) were called active. This is one part of a sample in which actives are shown more often than they occur.

System: HepG2
Experiment: cytotoxicity call (relative viability < 0.9)
Settings: 10 µM

Row | SMILES | cytotoxicity call
1 | CC(C)(C)[S@](=O)N1Cc2cc(C(=O)N[C@@H]3CCN(Cc4ccccc4)C3)nc(-c3cccc(-c4cccnc4)c3)c2[C@@H]1CCO | inactive
2 | CCS(=O)(=O)N1CC[C@]2(CC1)CN(Cc1ccc3c(c1)OCO3)[C@@H](CO)c1[nH]c3cc(ccc3c12)OC | inactive
3 | C[C@H]1CN([C@@H](C)CO)C(=O)c2cccc(NC(=O)NC3CCCCC3)c2O[C@H]1CN(C)C(=O)Nc1ccc(C(F)(F)F)cc1 | active
4 | C[C@H](CO)N1C[C@H](C)[C@@H](CN(C)Cc2ccc(C(F)(F)F)cc2)OCCCC[C@H](C)Oc2ccc(NS(=O)(=O)c3ccc(Cl)cc3)cc2C1=O | inactive
5 | C[C@@H]1CCCCO[C@@H](CN(C)C(=O)Nc2ccc(F)cc2)[C@@H](C)CN([C@H](C)CO)C(=O)c2cc(NC(=O)Nc3ccc(F)cc3)ccc2O1 | inactive
6 | CCCC(=O)Nc1ccc2c(c1)C(=O)N(C)C[C@H](OC)[C@H](C)CN(Cc1ccc(-c3ccccn3)cc1)[C@@H](C)CO2 | inactive
7 | NCCCN1CCCN(CCCN)CC1 | inactive
8 | C[C@@H]1CN([C@@H](C)CO)C(=O)CCCn2nncc2CO[C@H]1CN(C)C(=O)Nc1ccc2c(c1)OCO2 | inactive
9 | C[C@@H]1CN([C@@H](C)CO)C(=O)c2cc(NC(=O)Nc3cccc4ccccc34)ccc2O[C@@H](C)CCCCO[C@H]1CN(C)Cc1ccc(C(F)(F)F)cc1 | inactive
10 | COc1ccc(CN(CCN(C)C)c2ccccn2)cc1.O=C(O)C=CC(=O)O | inactive
11 | CC(C)NC(=O)Nc1ccc2c(c1)C(=O)N([C@@H](C)CO)C[C@H](C)[C@@H](CN(C)Cc1ccc(C(F)(F)F)cc1)OCCCC[C@H](C)O2 | active
12 | Cc1ccc(S(=O)(=O)N(C)C[C@H]2Oc3ccc(NS(=O)(=O)c4c(C)noc4C)cc3C(=O)N([C@H](C)CO)C[C@@H]2C)cc1 | inactive
13 | CCCC(=O)Nc1ccc2c(c1)OC[C@@H](C)N(Cc1ccc(-c3ccccn3)cc1)C[C@@H](C)[C@H](OC)CN(C)C2=O | inactive
14 | Cc1noc(C)c1S(=O)(=O)Nc1ccc2c(c1)C(=O)N([C@@H](C)CO)C[C@H](C)[C@H](CN(C)S(=O)(=O)c1ccc(Cl)cc1)O2 | inactive
15 | CN(CCOc1ccc(CC2SC(=O)NC2=O)cc1)c1ccccn1.O=C(O)C=CC(=O)O (stereo not given) | active
16 | C[C@@H]1CCCCO[C@@H](CN(C)Cc2ccc(C(F)(F)F)cc2)[C@H](C)CN([C@@H](C)CO)C(=O)c2cc(NS(=O)(=O)c3ccc(Cl)cc3)ccc2O1 | active
17 | O[C@H]1[C@H](O)[C@@H](O)[C@H](O)[C@@H](O)[C@H]1O | inactive
18 | C[C@@H]1CCCCO[C@@H](CN(C)S(=O)(=O)c2cccs2)[C@@H](C)CN([C@@H](C)CO)C(=O)c2cc(NC(=O)Cc3ccccc3)ccc2O1 | inactive
